# Test results taken from the supplement of paper PMC9023506.
# Where a name gives a salt, the structure may show the parent alone.
# System: Danio rerio larvae (5 dpf)
# Assay: optomotor response to green moving lines, difference vs DMSO (percentage points (treated minus DMSO)); higher = more of the behaviour than the DMSO vehicle control
# Conditions: 10 µM; exposure time: 3 h pre-incubation + 3 h imaging
# Method: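 5-dpf wild-type zebrafish larvae were imaged in 96-well plates. They were treated with 190 Tocris FDA-approved drugs at 10 µM (1 µl/ml DMSO) for 3 h before and 3 h during imaging at 28.5 °C, 48 larvae per drug. Automated image analysis gave % time moving and optomotor responses. Values are drug group mean minus DMSO vehicle mean (n=844), in percentage points, for 10 behaviours.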
row,Compound,optomotor response to green moving lines
1,COc1cc2c(cc1OC)C1CC(=O)C(CC(C)C)CN1CC2 (stereo unspecified) [Tetrabenazine],-9.74
2,C=CCN1C[C@H](C(=O)N(CCCN(C)C)C(=O)NCC)C[C@@H]2c3cccc4[nH]cc(c34)C[C@H]21 [Cabergoline],-10.2
3,CN1C[C@H](C(=O)N[C@]2(C)O[C@@]3(O)[C@@H]4CCCN4C(=O)[C@H](Cc4ccccc4)N3C2=O)C[C@@H]2c3cccc4[nH]cc(c34)C[C@H]21 [Dihydroergotamine mesylate],16.2
4,CC(O)(CS(=O)(=O)c1ccc(F)cc1)C(=O)Nc1ccc(C#N)c(C(F)(F)F)c1 (stereo unspecified) [Bicalutamide],1.12
5,O=c1[nH]c2ccccc2n1C1CCN(CCCC(c2ccc(F)cc2)c2ccc(F)cc2)CC1 [Pimozide],-16.3
6,CC(C)C[C@H]1C(=O)N2CCC[C@H]2[C@]2(O)O[C@](NC(=O)[C@@H]3C=C4c5cccc6[nH]c(Br)c(c56)C[C@H]4N(C)C3)(C(C)C)C(=O)N12 [Bromocriptine mesylate],-20.3
7,CC[C@@H](C(N)=O)N1CCCC1=O [Levetiracetam],4.63
8,CCN(C)C(=O)Oc1cccc([C@H](C)N(C)C)c1 [Rivastigmine tartrate],-8.15
9,C=C1C[C@@H]2[C@H](CC[C@]3(C)C(=O)CC[C@@H]23)[C@@]2(C)C=CC(=O)C=C12 [Exemestane],9.98
10,COc1ccc(C(CN(C)C)C2(O)CCCCC2)cc1 (stereo unspecified) [Venlafaxine hydrochloride],1.84
11,N[C@@H]1C[C@H]1c1ccccc1 [Tranylcypromine hydrochloride],0.888
